Screens (PubChem BioAssay)
LANA-H2B inh = blocks KSHV LANA binding to histone H2A/H2B | Q9QR71 | cell-free LANA-H2A/H2B peptide, fluorescence polarization | inhibition, % (no concentration beside the values) | 320,000 tested, 0.6% active | AID 2629; in the data active means inhibition mostly above about 10%, no sharp cut-off; inactive means mostly below about 6.7%
HDAC3 inhib = inhibitors of human histone deacetylase 3. recombinant HDAC3, fluorogenic peptide/trypsin coupled, fluorescence. inhibition, % at 8.3 µM. 320,000 tested, 0.15% active. AID 2718; in the data active means inhibition above about 26%, passing the limit was not always enough
m5-HT2A agonist = mouse HTR2A agonism via beta-arrestin recruitment; P35363; CHO-K1 mHTR2A beta-arrestin complementation, luminescence; percent of 30 µM serotonin response; activation, % at 7.6 µM; 360,000 tested, 0.66% active;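 active means activation above a run cutoff, the mean activation of all tested compounds plus 3 SD, cut at about 14% in these data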;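 further: 0% = plate median of compound wells and 100% = 30 µM serotonin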
Target sequence (P35363 whole entry, looked up): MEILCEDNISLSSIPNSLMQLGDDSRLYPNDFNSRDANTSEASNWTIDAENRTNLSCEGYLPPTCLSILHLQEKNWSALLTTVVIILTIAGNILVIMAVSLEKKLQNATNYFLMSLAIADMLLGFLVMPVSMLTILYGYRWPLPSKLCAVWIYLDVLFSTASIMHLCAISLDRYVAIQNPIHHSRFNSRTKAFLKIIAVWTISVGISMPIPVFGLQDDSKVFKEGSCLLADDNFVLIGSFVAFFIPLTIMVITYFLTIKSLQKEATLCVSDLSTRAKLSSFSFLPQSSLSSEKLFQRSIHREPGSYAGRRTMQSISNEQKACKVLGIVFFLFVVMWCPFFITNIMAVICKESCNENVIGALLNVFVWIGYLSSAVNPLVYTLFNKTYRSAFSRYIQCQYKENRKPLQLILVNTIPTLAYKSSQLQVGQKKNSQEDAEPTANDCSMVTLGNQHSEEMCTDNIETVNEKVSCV
CTSL1 counter = blocks F. hepatica cathepsin L1 in PFM18AAP counter-screen. inhibition, % at 5.96 µM. AID 1906. 300,000 tested, 0.49% active. recombinant F. hepatica cathepsin L1, Z-Leu-Arg-MCA fluorescence;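 active means inhibition above the mean of all tested compounds plus 3 SD, set per screening campaign, cut at about 17% in these data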;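 further: 0% = plate median of test compound wells and 100% = 1 µM Z-Phe-Ala-diazomethylketone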
Active calls of the source: *. Only some compounds are listed: those with a hit (about 1.7% of all), similar ones and a draw of the others.

How did CCOC(=O)N1CCN(C(=O)c2cc3cc(C)ccc3[nH]2)CC1 do in these assays?
LANA-H2B inh: 13*; HDAC3 inhib: -5; m5-HT2A agonist: 7; CTSL1 counter: 4

What do the screens show for `NNC(=O)CCc1nc2ccc(O)cc2[nH]1`?
LANA-H2B inh: 13*; HDAC3 inhib: -1; m5-HT2A agonist: -1; CTSL1 counter: 0

What do the screens show for `O=C(O)c1cc(Cl)c(Cl)cc1C(=O)N(Cc1ccccc1)Cc1ccccc1`?
LANA-H2B inh: 2; HDAC3 inhib: -4; m5-HT2A agonist: 1; CTSL1 counter: -7

Results for CN=c1nc(-c2ccccc2)n(-c2ccccc2)s1 ?
LANA-H2B inh: 1; HDAC3 inhib: 56*; m5-HT2A agonist: -6; CTSL1 counter: -6

Results for Cc1ccc(-c2cc3nc(-c4ccccc4)cc(N4CCC5(CC4)OCCO5)n3n2)cc1 ?
LANA-H2B inh: -2; HDAC3 inhib: 1; m5-HT2A agonist: 2; CTSL1 counter: 5

Results for S=c1[nH]nc(Cc2ccccc2)n1Cc1ccco1 ?
LANA-H2B inh: -2; HDAC3 inhib: 6; m5-HT2A agonist: 15*; CTSL1 counter: 3

How did COC(=O)C1CCCN1S(=O)(=O)c1ccc([N+](=O)[O-])cc1 (configuration not stated) do in these assays?
LANA-H2B inh: -7; HDAC3 inhib: -2; m5-HT2A agonist: 6; CTSL1 counter: 53*

What do the screens show for `O=C(OCCSCCOC(=O)C1CC=CCC1)C1CC=CCC1` (configuration not stated)?
m5-HT2A agonist: 1

What do the screens show for `CSc1nc(NCCN(C)C)c2sc3nc(-c4ccco4)c4c(c3c2n1)CCC4`?
m5-HT2A agonist: 0

Results for COC(=O)[C@@]12C[C@@H](CC(=O)NCC34CC5CC(CC(C5)C3)C4)C(=O)N(Cc3ccco3)C1=CCC(C)(C)C2 ?
m5-HT2A agonist: -2

Results for COc1cccc(-c2nc3n(n2)C(c2ccc4c(c2)OCO4)C(C(N)=O)=C(C)N3)c1 (configuration not stated) ?
LANA-H2B inh: 0; HDAC3 inhib: 56*; m5-HT2A agonist: 4; CTSL1 counter: -3

How did NC(=O)CSc1nc(-c2ccccc2)c(-c2ccccc2)o1 do in these assays?
LANA-H2B inh: 0; HDAC3 inhib: 2; m5-HT2A agonist: 1; CTSL1 counter: -4

How did CSc1nc(N(C)CCO)c2sc3nc(-c4ccco4)c4c(c3c2n1)CCC4 do in these assays?
LANA-H2B inh: -3; HDAC3 inhib: -4; m5-HT2A agonist: 7; CTSL1 counter: 22*

What do the screens show for `Cc1ccnc(N/C=C(/NC(=O)c2ccccc2)C(=O)N/N=C\c2ccc(F)cc2)n1`?
LANA-H2B inh: 0; HDAC3 inhib: 4; m5-HT2A agonist: 3; CTSL1 counter: 20*

What do the screens show for `C[C@H]1O[C@H]1P(=O)(O)O`?
LANA-H2B inh: 33*; m5-HT2A agonist: -2; CTSL1 counter: -2

What do the screens show for `COc1cccc(-c2nc(CS(=O)(=O)CC(=O)Nc3cc(OC)ccc3OC)c(C)o2)c1`?
LANA-H2B inh: 0; HDAC3 inhib: -2; m5-HT2A agonist: 5; CTSL1 counter: 3

What do the screens show for `Cc1ccc(C(=O)CC2(O)C(=O)Nc3ccccc32)s1` (configuration not stated)?
LANA-H2B inh: 1; HDAC3 inhib: 2; m5-HT2A agonist: 0; CTSL1 counter: 0

What do the screens show for `CC(=O)N1CCc2c(sc(NC(=O)CCS(=O)(=O)c3ccccc3)c2C(N)=O)C1`?
LANA-H2B inh: 33*; HDAC3 inhib: -5; m5-HT2A agonist: -3; CTSL1 counter: -13

What do the screens show for `C[C@H](NC(=O)c1nc[nH]c1C(=O)N[C@@H](Cc1ccccc1)C(=O)OCc1ccccc1)C(=O)OC(C)(C)C`?
LANA-H2B inh: -4; HDAC3 inhib: 31*; m5-HT2A agonist: 4; CTSL1 counter: 6

Results for CC(C)N(C(=O)[C@H]1C[C@H](CC(=O)NCc2ccco2)C(=O)N2CCc3c([nH]c4ccc(Cl)cc34)[C@]12C)C(C)C ?
m5-HT2A agonist: 3

How did O=C(c1ccco1)N(CCC(c1ccccc1)c1ccco1)Cc1ccco1 (configuration not stated) do in these assays?
LANA-H2B inh: -6; HDAC3 inhib: 22; m5-HT2A agonist: -5; CTSL1 counter: 26*

How did CC(=O)C[C@@H](O)CC(=O)[C@@H]1OC(=O)CCCCCCCCc2ccccc21 do in these assays?
LANA-H2B inh: 9.2*; HDAC3 inhib: -5; m5-HT2A agonist: 10

What do the screens show for `CC(C)NC(=O)C(c1ccc(F)cc1)N(C(=O)CCC(=O)Nc1ccccn1)C1CCCCC1` (configuration not stated)?
LANA-H2B inh: -3; HDAC3 inhib: 2; m5-HT2A agonist: 7; CTSL1 counter: -2

How did CC1CCN(S(=O)(=O)c2ccc(NC(=O)CCNC(=O)c3ccc(Cl)cc3)cc2)CC1 do in these assays?
m5-HT2A agonist: 2

How did COc1ccc(CN2CC(C(=O)NCCc3ccccc3)CC2=O)cc1 (configuration not stated) do in these assays?
LANA-H2B inh: 0; HDAC3 inhib: 1; m5-HT2A agonist: 2; CTSL1 counter: 17*

How did COC(=O)Nc1cc(C(=O)c2ccc(Cl)cc2Cl)c[nH]1 do in these assays?
LANA-H2B inh: -3; HDAC3 inhib: -5; m5-HT2A agonist: 1; CTSL1 counter: 0

What do the screens show for `CCn1nnnc1SCC(=O)NCc1cccs1`?
LANA-H2B inh: -2; HDAC3 inhib: -5; m5-HT2A agonist: 3; CTSL1 counter: -1

What do the screens show for `Cc1nn(-c2ccccc2)c(C)c1NC(=O)COC(=O)c1cc(Br)ccc1O`?
LANA-H2B inh: 6; HDAC3 inhib: 0; m5-HT2A agonist: 9; CTSL1 counter: 1

What do the screens show for `COc1cc(NC(=O)C2CCCO2)c(OC)cc1Cl` (configuration not stated)?
LANA-H2B inh: -1; HDAC3 inhib: -2; m5-HT2A agonist: 2; CTSL1 counter: 8

Results for CC(=O)Nc1cccc(-c2ccnc3c2CC(C)(C(=O)Nc2cccc(C(C)=O)c2)O3)c1 (configuration not stated) ?
m5-HT2A agonist: 2

What do the screens show for `CCCC(=O)N1CCC1(C)C(=O)Nc1cc(OC)c(OC)c(OC)c1` (configuration not stated)?
m5-HT2A agonist: 1

How did O=[N+]([O-])c1nn(-c2ccc(Cl)cc2)n(O)c1=NCc1ccncc1 do in these assays?
LANA-H2B inh: -3; HDAC3 inhib: 1; m5-HT2A agonist: 6; CTSL1 counter: 18*

Results for CC1CCC2(CC1)NC(=O)N(NC(=O)CCl)C2=O (configuration not stated) ?
LANA-H2B inh: 2; HDAC3 inhib: -5; m5-HT2A agonist: -1; CTSL1 counter: 17*

What do the screens show for `COc1cc(NC(=O)C2CC(c3ccc(Cl)cc3)=NO2)cc(OC)c1OC` (configuration not stated)?
LANA-H2B inh: 0; HDAC3 inhib: -2; m5-HT2A agonist: -1; CTSL1 counter: -5

How did COc1cccc(NC(=O)C2CC(=O)OC23CCOC(C)(C)C3)c1 (configuration not stated) do in these assays?
LANA-H2B inh: 13*; HDAC3 inhib: -3; m5-HT2A agonist: 2; CTSL1 counter: 0

Results for CCc1nc2ccc(C(=O)N3CCN(S(=O)(=O)CC)CC3)cn2c1N(C)CCC(C)C ?
m5-HT2A agonist: -4
